Screening data from PubChem.
RTF Ca sens act = cardiac RTF calcium sensitization | activation, % at 7.2 µM | IANBD-labeled TnC RTF fluorescence at EC20 calcium; 0% EC20 calcium, 100% full calcium | 340,000 tested, 0.24% active | P19429+P45379;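 active means activation above the mean over all tested compounds plus 3 SD, cut at about 30% in these data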;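 further: rise in fluorescence read as greater calcium sensitivity of cardiac thin filaments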
CRFR2-BP ag = CRF-BP/CRF-R2 complex agonism. activation, % at 13.2 µM. HEK293 CRF-R2/CRF-BP, calcium dye fluorescence (FLIPR); percent of saturating CRF peptide response. 350,000 tested, 0.46% active. AID 588473;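 active means activation of at least 50%, plus an integration ratio under a set limit after plate pattern correction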;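 further: plate controls were neutral control wells without compound for no effect and CRF at EC100 for full effect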
CRFR2-BP antag = CRF-BP/CRF-R2 complex antagonism; HEK293 CRF-R2/CRF-BP, CRF-induced calcium fluorescence; inhibition, % at 11.8 µM; 350,000 tested, 0.59% active; AID 588475;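 active means inhibition of the ligand-induced calcium signal above about 50% at the single tested concentration, limit read from the data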
IDE cell inh = inhibitors of human insulin-degrading enzyme in cells | P14735 | HEK cells, FAbetaB cleavage, fluorescence polarization | inhibition, % at 5.59 µM | 320,000 tested, 0.41% active | AID 434962;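 active means percent inhibition above the average of all tested compounds plus 3 SD, set per screening campaign, cut at about 16% in these data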;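 further: IDE supplied by intact live HEK cells; FP after avidin binding of uncleaved biotin substrate so inhibition keeps polarization high; 0% = DMSO wells and 100% = 60 µM reference IDE inhibitor Ii1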
IDE act = activators of human insulin-degrading enzyme in cells; HEK cells, FAbeta-B cleavage, fluorescence polarization; 0% vehicle, 100% cell-free pure enzyme wells; 340,000 tested, 0.073% active; activation, % at 5.96 µM; P14735;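 active means activation above the mean of all tested compounds plus 3 SD, set per screening campaign, cut at about 17% in these data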
RTF Ca sens inh = cardiac RTF calcium desensitization; P19429+P45379; IANBD-labeled cardiac RTF, Ca2+ fluorescence; inhibition, % at 7.15 µM; 340,000 tested, 0.12% active;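 active means inhibition above the mean inhibition of all tested compounds plus 3 SD, cut at about 17% in these data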;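 further: assay run at fixed EC70 calcium of 1.6 mM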
IDE inh confirm = confirmation of human insulin-degrading enzyme inhibitors in cells. shares compounds with IDE cell inh. HEK cells, FAbetaB cleavage, fluorescence polarization. inhibition, % at 5.59 µM. 1,200 tested, 51% active. AID 435028;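 active means mean inhibition across triplicate wells above the cutoff set by the earlier primary insulin-degrading enzyme screen, cut at about 16% in these data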;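 further: 0% = DMSO wells and 100% = 60 µM reference IDE inhibitor Ii1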
HEK293 tox = HEK cell cytotoxicity, counter-screen for IDE inhibitors | AID 449730 | inhibition, % at 5.59 µM | 1,200 tested, 28% active | HEK293 cytotoxicity, ATP luminescence | shares compounds with IDE cell inh; in the data active means inhibition above about 22%;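 further: 0% = vehicle wells and 100% = reference cytotoxic drug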
* = called active by the depositor. An excerpt weighted towards active compounds, which were near 1.5% of everything screened.

Results for C=CCN(C(=O)CSc1nc2[nH]ncc2c(=O)n1-c1ccccc1OC)c1ccccc1 ?
RTF Ca sens act: -2.3; CRFR2-BP ag: 11.0; CRFR2-BP antag: -13.6; IDE cell inh: 17.7*; IDE act: -13.3; RTF Ca sens inh: -5.0; IDE inh confirm: 12.8; HEK293 tox: 2.5

What do the screens show for `CC(=O)c1ccc(NCC(=O)N2CCN(c3ccccc3)CC2)cc1`?
RTF Ca sens act: 1.4; CRFR2-BP ag: 0.1; CRFR2-BP antag: -17.1; IDE cell inh: 21.1*; IDE act: -17.4; RTF Ca sens inh: -7.0; IDE inh confirm: 7.2; HEK293 tox: 8.9

How did CC(=O)Nc1ccc(NC(=O)C2CC(=O)N(C(C)C)C2)cc1 (stereo unspecified) do in these assays?
RTF Ca sens act: 3.5; CRFR2-BP ag: -0.2; CRFR2-BP antag: 3.5; IDE cell inh: 0.7; IDE act: -2.2; RTF Ca sens inh: -2.6

What do the screens show for `O=c1c2ccccc2sn1-c1cccc(Cl)c1`?
CRFR2-BP ag: 14.9; CRFR2-BP antag: 21.2

What do the screens show for `Cc1cc(/C=C\c2ccc3cc(N(C)C)ccc3[n+]2C)c(C)n1-c1ccccc1`?
RTF Ca sens act: 7.9; CRFR2-BP ag: 10.4; CRFR2-BP antag: -19.5; IDE cell inh: 25.6*; IDE act: -44.5; RTF Ca sens inh: -20.6; IDE inh confirm: 85.1*; HEK293 tox: 116.9*

Results for Cn1c(/C=N/NC(=O)c2ccccc2Br)nc2ccccc21 ?
RTF Ca sens act: 0.3; CRFR2-BP ag: -1.7; CRFR2-BP antag: -3.2; IDE cell inh: 19.9*; IDE act: -17.3; RTF Ca sens inh: -5.2; IDE inh confirm: 3.4; HEK293 tox: 16.9

What do the screens show for `O=C(COC(=O)c1ccc(S(=O)(=O)C(F)F)cc1)NC(=O)NC1CCCCC1`?
RTF Ca sens act: -9.1; CRFR2-BP ag: -1.5; CRFR2-BP antag: -7.8; IDE cell inh: 0.5; IDE act: 5.3; RTF Ca sens inh: -0.7

Results for O=C(NNC(=S)NCC1CCCO1)c1cc(Br)ccc1Cl (stereo unspecified) ?
RTF Ca sens act: 6.4; CRFR2-BP ag: -1.9; CRFR2-BP antag: -8.0; IDE cell inh: 7.5; IDE act: -2.5; RTF Ca sens inh: 0.4

Results for CCC1(C)CC2(CCCN(CCC(=O)c3ccccc3)C2)CCO1 (stereo unspecified) ?
RTF Ca sens act: -0.3; CRFR2-BP ag: 2.8; CRFR2-BP antag: -43.4; IDE cell inh: -2.0; IDE act: 7.2; RTF Ca sens inh: -4.3

Results for N#C/C(=C\c1cccs1)c1nc2ccccc2[nH]1 ?
RTF Ca sens act: 1.4; CRFR2-BP ag: 0.9; CRFR2-BP antag: 5.6; IDE cell inh: -2.0; IDE act: 4.9; RTF Ca sens inh: -2.1

How did O=C1N=C(N2CCOCC2)S/C1=C/c1ccc(-c2ccccc2Cl)o1 do in these assays?
RTF Ca sens act: 2.4; CRFR2-BP ag: 4.8; CRFR2-BP antag: -19.0; IDE cell inh: 2.5; IDE act: 3.5; RTF Ca sens inh: -1.5

How did CSc1ncccc1C(=O)OC(C)C(=O)Nc1cccc(S(=O)(=O)N2CCOCC2)c1 (stereo unspecified) do in these assays?
RTF Ca sens act: 0.2; CRFR2-BP ag: -4.3; CRFR2-BP antag: 7.1; IDE cell inh: 4.2; IDE act: -0.9; RTF Ca sens inh: -0.8

How did O=C(O)Cn1c2c(c3ccccc31)CSc1ccc(Cl)cc1-2 do in these assays?
RTF Ca sens act: -1.5; CRFR2-BP ag: 0.3; CRFR2-BP antag: -1.3; IDE cell inh: 24.0*; IDE act: -7.9; RTF Ca sens inh: -6.1; IDE inh confirm: 2.7; HEK293 tox: 8.2

How did COc1ccc(C(=O)ON=C2CCN(c3ccc([N+](=O)[O-])cc3)CC2)cc1 do in these assays?
RTF Ca sens act: 0.1; CRFR2-BP ag: 0.4; CRFR2-BP antag: 20.9; IDE cell inh: 10.5; IDE act: 1.3; RTF Ca sens inh: -11.0
